Screens: PubChem BioAssay, Broad Institute
HSF1 inh: HSF1 inhibition | NIH3T3-HGL HSE-luciferase, MG132-induced, luminescence 8 h; stronger effect = lower value | activity change, negative = inhibition, % at 7.5 µM (by protocol) | actives 0.77% (n = 300,000);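 active = more than half of replicate wells show activity change below -50%, luminescence cut by over half; inconclusive = some wells, but at most half, below -50%; inactive = no replicate well below -50%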;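 also: luciferase reports HSF-1 transcriptional activity via heat shock element; 0% = median of DMSO wells and -100% = zero luminescence signal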
MITF act: MITF TRPM1 promoter activation in melanoma cells; SK-MEL-5 TRPM1-promoter luciferase, 24 h; % of positive control, neutral wells = 0; activation, % at 12.5 µM; actives 0.75% (n = 300,000);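 active = mean activation of at least 80% with every replicate also reaching 80%; inconclusive = mean reaches 80% but some replicate falls short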;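 also: 0% = neutral control wells and 100% = parthenolide positive control wells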
esBAF inh: blocks esBAF chromatin remodeling in mouse ES cells. Bmi1-luciferase knock-in reporter, 24 h; 100% = twice the neutral-well signal. actives 2% (n = 350,000). reporter increase, % at 12.5 µM; in the data active = activation above about 40%; inconclusive = no clear call, values can overlap the other calls;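 also: 0% = median of the plate's neutral control wells and 100% = double that signal; a rise in the Bmi1 reporter signal indicates esBAF inhibition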
Wnt act: activates Wnt/beta-catenin signaling in a reporter cell assay. activator, plate reader. activation, % at 9.35 µM. actives 1.2% (n = 300,000); in the data active = activation above about 30%, passing the limit was not always enough; inconclusive = no clear call, values can overlap the other calls;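 also: 0% = neutral control wells and 100% = positive control wells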
HSF1 activator: increases HSF-1 driven luciferase reporter signal; NIH3T3-HGL HSF-1 luciferase reporter, MG132, 8 h; 100% = twice DMSO control signal; activation, % at 9 µM; actives 1.7% (n = 300,000);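 active = mean replicate activation of at least 50% with a set share of replicates each reaching 50%; inconclusive = only one of those two conditions met; inactive = mean below 50% and too few replicates reaching it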;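 also: 0% = median of the neutral control wells and 100% = twice that signal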
* = called active by the depositor; ? = inconclusive; . = no result given; ! = repeats disagree. Rows were chosen to be rich in hits. Some 3.9% of all compounds tested hit in one or more screens of this group.

SMILES	HSF1 inh	MITF act	esBAF inh	Wnt act	HSF1 activator
COc1cccc(-n2nc(-c3ccnn3-c3cccc(Cl)c3)c(=O)n(C)c2=O)c1	-54*	5	-8	-1	-64
CCCn1c(N)c(N(CCOC)C(=O)COC(=O)COc2c(C)cc(C)cc2C)c(=O)[nH]c1=O	.	.	4	3	.
O=[N+]([O-])c1ccc2oc(C3CCCCC3)nc2c1	-4	79	44*	19	6
COc1ccc(-c2cc(CCCC(=O)NCCc3ccc(OC)cc3OC)no2)cc1	37	-5	-4	.	62*
Cc1cccc(NC(=O)Nc2ccc3c(c2)C(=O)N(C)[C@@H]2CC[C@@H](CC(=O)NCc4ccccc4Cl)O[C@@H]2CO3)c1	.	.	16	.	.
CO[C@H](CN(C)C(=O)c1cnccn1)[C@@H](C)CN([C@@H](C)CO)S(=O)(=O)c1ccc(Cl)cc1	.	.	4	.	.
CC1=CCC2C(=O)N(c3ccc(C)c(Br)c3)C(=O)C2C1 (stereo unspecified)	-76*	1	9	-3	-81
COC(=O)c1cc(Cl)cc2c(C)c(C3(O)CCCCC3)[nH]c12	1	-1	-6	-3	-13
C(=C\c1ccccc1)/C=N/Nc1nc2ccccc2s1	9	101*	66*	?	28
Cc1cccc(NC(=O)Oc2ccc(Cl)c3cccnc23)c1	.	.	51*	29	.
O=C(Nc1nnc(Cc2ccccc2F)s1)Nc1ccccc1F	14	29	44*	5	24
COc1cccc(S(=O)(=O)N[C@@H]2C=C[C@@H](CC(=O)NC3Cc4ccccc4C3)O[C@H]2CO)c1	.	.	5	.	.
O=C(O)c1ccc(N/N=C/C2=C(N3CCOCC3)C(=C\c3ccccc3)/CC2)cc1	-60*	39	22	1	-71
CCC1CCC(NC(=O)Nc2cccc(OC)c2)CC1 (stereo unspecified)	25	?	83*	57*	62*
Cc1csc(NC(=O)c2sccc2C)n1	23	30	2	48*	42
Fc1ccc(NC(=S)Nc2cc(Cl)ccc2Cl)cc1	43	-8	.	-8	77*
COc1ccc(Br)cc1Cn1nnc(C(=O)Nc2ccc3c(c2)OCCO3)c1N	-3	-1	13	-2	-18
CCCC(=O)Nc1ccc2c(c1)C(=O)N(C)C[C@@H](OC)[C@H](C)CN(Cc1ccncc1)[C@H](C)CO2	.	.	1	.	.
COc1cccc(C(=O)NC2CCCC2)c1	25	6	19	1	70*
O=C(O)c1cccc(NC(=O)c2ccccc2NC(=O)c2ccccc2F)c1	-68*	.	-8	0	-74
CCC(=O)Nc1ccccc1C(=O)OCC(=O)c1ccc2ccccc2c1	5	8	19	50*	29
O=C(NCC[C@@H]1CC[C@H](NC(=O)Nc2cc(F)ccc2F)[C@H](CO)O1)Nc1ccc(F)cc1	.	.	-3	.	.
NC(=O)c1ccc(C(F)(F)F)n(Cc2cccc(Cl)c2)c1=O	25	18	2	.	64*
CN(CC(=O)Nc1cccc(F)c1)C(=O)CCNC(=O)c1ccco1	-5	0	.	49*	0
CO[C@H]1CN(C)C(=O)c2ccc(NC(=O)C3CC3)cc2OC[C@H](C)NC[C@H]1C	.	.	3	.	.
SMILES	HSF1 inh	MITF act	esBAF inh	Wnt act	HSF1 activator
O=C(c1ccc(-c2ccc([N+](=O)[O-])cc2)o1)N1CCCCCCC1	.	17	20	26	.
CC(=Nc1ccc(C)c(C)c1)C1=C(O)CSC1=O	-1	132*	51*	.	-16
O=C1/C(=N\S(=O)(=O)c2cccs2)C([n+]2cccc(Cc3ccccc3)c2)=C([O-])c2ccccc21	88	.	.	.	139*
Cc1ccc2nc(C(O)C(O)c3nc4ccc(C)cc4[nH]3)[nH]c2c1 (stereo unspecified)	8	.	43*	27	32
Cc1[nH]n(-c2ccccc2)c(=S)c1C=Nc1cccc([N+](=O)[O-])c1	-60*	-10	6	9	-67
Cc1csc(NC(=O)c2cnc3ccccc3n2)n1	1	-5	-52	14	-1
Cc1ccc(C(=O)OCC(=O)c2ccccc2)cc1	8	64	8	36*	40
Cc1nc2c(ccc3nc(NC(=O)Cc4cccc5ccccc45)sc32)s1	-56*	.	4	1	-68
